The text below walks through data of PubChem BioAssay AID1851 (National Center for Advancing Translational Sciences (NCATS), 2009).

The whole screen tested about 16,000 compounds, of which about 5,100 (32%) were called active. Another 25% or so got no clear call; they are omitted. The call rests on the fitted dose curve; in most records, active means well fitted curve in the direction sought with a large enough effect; inconclusive means small, poorly fitted or top-dose-only effect, or effect the other way; inactive means no such curve, though single readings can be large or run the other way. Some of the results follow.
On the % scale 0 is the no-effect control and ±100 the full control effect.

The test deals with Cytochrome P450 3A4 (Homo sapiens) (UniProt P08684). Description: Cytochrome panel assay with activity outcomes. Conditions: recombinant CYP, pro-luciferin dealkylation, luminescence, p450-cyp3a4; series mostly up to 57.1 µM; activity, negative = inhibition: at the top concentration.
Sequence of Cytochrome P450 3A4 (Homo sapiens) (P08684 whole entry, looked up): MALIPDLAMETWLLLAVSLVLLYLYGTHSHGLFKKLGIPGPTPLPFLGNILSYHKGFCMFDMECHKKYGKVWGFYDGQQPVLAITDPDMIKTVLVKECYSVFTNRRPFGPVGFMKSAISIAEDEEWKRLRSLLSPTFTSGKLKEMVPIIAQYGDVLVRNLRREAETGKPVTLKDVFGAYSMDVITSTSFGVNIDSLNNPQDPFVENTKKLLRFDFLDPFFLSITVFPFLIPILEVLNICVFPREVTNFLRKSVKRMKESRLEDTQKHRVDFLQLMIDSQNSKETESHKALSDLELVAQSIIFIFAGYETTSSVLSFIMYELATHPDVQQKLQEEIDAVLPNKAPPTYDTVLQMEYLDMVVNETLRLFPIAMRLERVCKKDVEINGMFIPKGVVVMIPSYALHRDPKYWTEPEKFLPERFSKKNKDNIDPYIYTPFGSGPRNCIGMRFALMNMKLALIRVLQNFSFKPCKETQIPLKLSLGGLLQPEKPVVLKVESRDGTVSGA
Consider `COc1cc(-c2ccc(=O)[nH]n2)ccc1OC(F)F`, for which the “activity, negative = inhibition” value was -23.6% (inactive).

As to `CC(C)NP(=O)(NC(C)C)OP(=O)(NC(C)C)NC(C)C`, the “activity, negative = inhibition” value is -11% (inactive).

As usually defined, the AC50 is the concentration giving half of the maximal activity seen. Regarding `Clc1ccc(C(c2ccc(Cl)cc2)n2cc[n+](C[C@@H](OCc3ccc(Cl)cc3Cl)c3ccc(Cl)cc3Cl)c2)cc1`, the AC50 was 15.8 µM (active).

In the case of `CN(C)CCC(=O)[C@@]1(O)CC[C@H]2[C@H]3CC=C4C[C@@H](O)CC[C@]4(C)[C@H]3CC[C@]21C`, the “activity, negative = inhibition” value is -0.253% [at 11.4 µM] (inactive).

`C[C@]12CCC3c4ccc(OCC(=O)O)cc4CCC3C1CCC2=O` (some centres not stated): the “activity, negative = inhibition” value was -8.48% [at 11.4 µM] (inactive).

As for `Oc1ccc([C@H](O)[C@@H]2CCCCN2)cc1O`, the activity, negative = inhibition was -7.28% [at 11.4 µM] (inactive).

For the compound `C/C=C1\C[C@H](C)[C@@](O)(CO)C(=O)OCC2=CCN3CC[C@@H](OC1=O)[C@@H]23`, the activity, negative = inhibition is 11.6% [at 25.6 µM] (inactive).

Consider `COc1ccc(C[C@@H](N)c2ccc(OC)cc2)cc1`, for which the activity, negative = inhibition is -30.1% [at 11.4 µM] (inactive).

On to `CC(C)[C@]1(O)[C@@H](OC(=O)c2ccc[nH]2)[C@]2(O)[C@@]3(C)C[C@@]4(O)O[C@@]5([C@H](O)[C@@H](C)CC[C@]35O)[C@]2(O)[C@]41C`, for which the activity, negative = inhibition was -24.6% [at 11.4 µM] (inactive).

Consider `C[C@@H]1O[C@H](OC2[C@@H](O)[C@H](O)C(O)[C@H](O)[C@H]2O)[C@@H](N)C[C@@H]1N=C(N)C(=O)O` (some centres not stated), for which the “activity, negative = inhibition” value is 2.45% [at 11.4 µM] (inactive).

As for `CN(N=O)c1cc(O)ccc1O`, the “activity, negative = inhibition” value is -16.5% (inactive).

In the case of `CC(=O)OCC1=C(C(=O)[O-])N2C(=O)[C@@H](NC(=O)CCC[C@@H](N)C(=O)[O-])[C@@H]2SC1.[Zn+2]`, the “activity, negative = inhibition” value is 2.83% (inactive).

On to `Cc1ccc(C2CC(=O)C(C=NCCN3CCN(C(=O)Cc4ccccc4)CC3)=C(O)C2)cc1` (configuration not stated), for which the AC50 is 3.16 µM (active).

For the compound `O=C(CNS(=O)(=O)c1cccs1)N1CCC2(CC1)OCCO2`, the “activity, negative = inhibition” value was -9.14% (inactive).

On to `CNC[C@H](O)c1ccc(O)cc1`, for which the activity, negative = inhibition was -13% [at 25.6 µM] (inactive).

As for `c1cncc(CNCCN2CCNCC2)c1`, the activity, negative = inhibition is -5.07% [at 11.4 µM] (inactive).

On to `COC(=O)[C@@H]1[C@@H]2C[C@H]3c4[nH]c5cc(OC)ccc5c4CCN3C[C@@H]2C[C@H](OC(=O)/C=C\c2cc(OC)c(OC)c(OC)c2)[C@H]1OC`, for which the activity, negative = inhibition was -25.6% [at 25.6 µM] (inactive).

`Clc1cnc(Oc2ccc(Oc3ncc(Cl)cc3Cl)cc2)c(Cl)c1`: the “activity, negative = inhibition” value was -3.91% (inactive).

On to `Cc1cc(NC(=O)CCC(=O)N2CCC3(CC2)OCCO3)no1`, for which the “activity, negative = inhibition” value was 17.2% (inactive).

For the compound `NN=C(N)N`, the “activity, negative = inhibition” value is -9.75% (inactive).

Consider `O=C(Nc1ccccc1)N1CCCC2(CCN(C(=O)Oc3ccccc3)CC2)C1`, for which the AC50 was 15.8 µM (active).

On to `COc1cc(OC)c(/C=C2/C(=O)Nc3ccccc32)c(OC)c1`, for which the AC50 is 2.51 µM (active).

On to `COC(=O)NC/C=C\c1nc(CC/C=C\C(=O)O[C@H]2C[C@H]3CC(=O)O[C@@H](/C=C\CC(C)C)C[C@@H]4CC[C@H](C)[C@H](C[C@@H](OC)C[C@H](C2)O3)O4)co1`, for which the AC50 is 5.01 µM (active).

Take `O=C(O)CC[N+](=O)[O-]`: the “activity, negative = inhibition” value was -3.73% (inactive).

Regarding `[N-]=[N+]=CC(=O)CC[C@H](N)C(=O)O`, the “activity, negative = inhibition” value was -9.62% [at 11.4 µM] (inactive).

Regarding `CCn1c(O)c(C(c2ccccn2)c2c(O)n(CC)c(=S)[nH]c2=O)c(=O)[nH]c1=S`, the “activity, negative = inhibition” value was -18.3% (inactive).

In the case of `O=C(O)/C=C(\CC(=O)O)C(=O)O`, the activity, negative = inhibition was -2.52% [at 11.4 µM] (inactive).

With `CCCN1CC[C@@H]2c3cc(O)ccc3CC[C@H]21`, the “activity, negative = inhibition” value is -8.01% (inactive).

Consider `CCc1ccccc1NC(=O)NC1CC2CCC(C1)N2Cc1cccs1` (configuration not stated), for which the “activity, negative = inhibition” value was -21.2% (inactive).

`c1ccc(CN2CCN(Cc3ccc4c(c3)OCCO4)CC2)cc1`: the activity, negative = inhibition is -16.2% [at 11.4 µM] (inactive).

Consider `c1csc(CN2CCCC3(CCNCC3)C2)n1`, for which the “activity, negative = inhibition” value is -39.5% (inactive).

As to `CCN(CC)CCn1ncc2c(N)ncnc21`, the activity, negative = inhibition is -6.29% [at 11.4 µM] (inactive).

Turning to `O=C1CS[C@@H](c2ccccc2Cl)c2cc(Cl)ccc2N1`, the activity, negative = inhibition result was “inactive”.

Turning to `CCCCn1c(O)c(C(CC)=Nc2ccc(OC)cc2OC)c(=O)[nH]c1=O`, the AC50 was 7.94 µM (active).

As to `NC(=O)CN1CCCC1=O`, the activity, negative = inhibition result was “inactive”.

With `C=CCN1C(=O)NC(=O)/C(=C/c2cccn2C)C1=O`, the activity, negative = inhibition was 8.88% [at 2.29 µM] (inactive).

Turning to `CC12CN3CC(C)(CN(C1)C31CCSCC1)C2=O`, the “activity, negative = inhibition” value was -2.74% (inactive).

Regarding `C[N+]1(C)CCc2cc3c(cc2[C@@H]1[C@@H]1OC(=O)c2c1ccc1c2OCO1)OCO3`, the AC50 was 15.8 µM (active).

As to `CCSCC[C@H](N)C(=O)O`, the “activity, negative = inhibition” value is 5.54% [at 11.4 µM] (inactive).

In the case of `COC(=O)[C@@H](N)CCCN=C(N)N[N+](=O)[O-]`, the “activity, negative = inhibition” value is -12.7% (inactive).

For the compound `Fc1ccccc1CCNCc1cccc(Cl)c1Cl`, the AC50 was 0.631 µM (active).

For `CC[C@H]1CN2CC[C@@H]1C[C@H]2[C@@H](O)c1ccnc2ccc(OC)cc12`, the activity, negative = inhibition was 8.8% [at 25.6 µM] (inactive).

For the compound `c1ccc(N2CCC3(CCNCC3)CC2)cc1`, the “activity, negative = inhibition” value is -14.2% (inactive).

For `O=C(O)/C=C\c1ccc[c]([Sb](=[O])([OH])[OH])c1`, the activity, negative = inhibition was -2.48% [at 11.4 µM] (inactive).

Regarding `CC[C@H](CO)NC(=O)[C@@H]1C=C2c3cccc4c3c(cn4C)C[C@@H]2N(C)C1`, the “activity, negative = inhibition” value was -17.3% (inactive).

For `N#C/C(=C\c1ccc(O)c(O)c1)C(=O)NCCCNC(=O)/C(C#N)=C/c1ccc(O)c(O)c1`, the AC50 is 2 µM (active).

For the compound `Clc1cc(I)cc(Cl)c1NC1=NCCN1`, the “activity, negative = inhibition” value was -27.3% (inactive).
